Results filed as inconclusive are left out. Where a call stands in place of a potency, no number is given. A number with no mark means an inactive call. The source made the active and inactive calls. Unless noted, calls follow the shape of the dose curve; as a rule, active = well fitted curve in the direction sought with a large enough effect in the repeat runs; inconclusive = weak or mixed curves; inactive = no such curve, though single readings can be large; an effect the other way counts as inactive or inconclusive.
Tests used:
[1] = qHTS assay to identify small molecule agonists of the RXR signaling pathway - cell viability counter screen (AID 1159529);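 also: HEK 293T cells carrying an RXR-alpha UAS beta-lactamase reporter; series mostly up to about 77 µM; nearly all actives have a fitted effect of over 50% in size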
Summary of the method: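 Steps: seed RXR-alpha-UAS-bla HEK 293T cells in assay medium containing 2% charcoal-stripped FBS; incubate 5 hr; add compounds in DMSO; incubate 16 hr at 37 C; after the bla read, add CellTiter-Glo and read luminescence at 30 min.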

[2] = qHTS assay to identify small molecule antagonists of the retinoid acid receptor (RAR) signaling pathway - cell viability counter screen (AID 1159551); also: nearly all actives have a fitted effect of over 35% in size
Summary of the method: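 Viability of C3RL4 cells is quantified from ATP by luminescence after 6 h treatment at 37 C with compounds and 1 uM retinol.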

[3] = qHTS assay to identify small molecule antagonists of the retinoic acid receptor (RAR) signaling pathway (AID 1159552; also: nearly all actives have a fitted effect of over 50% in size)
Summary of the method: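 Retinol at 1 uM final stimulated RARE-luciferase expression in C3RL4 cells exposed to test compounds for 6 hr at 37 C. Reduced luminescence, read 30 min after detection reagent, indicated pathway antagonism.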

[4] = qHTS assay to identify small molecule agonists of the retinoic acid receptor (RAR) signaling pathway (AID 1159553); also: potency is read from the fitted curve at half-maximal effect
Summary of the method: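 Compounds dissolved in DMSO were pinned onto C3RL4 cells seeded the previous day, and plates were held 6 hr at 37 C. RARE-driven luciferase output was then read by luminescence.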

[5] = qHTS assay to identify small molecule antagonists of the estrogen related receptor (ERR) signaling pathway - cell viability counter screen (AID 1224818); also: series mostly up to about 46 µM
Summary of the method: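 Cytotoxicity check run alongside the ERR antagonist screen: cells exposed to test compounds 17.5 h at 37 C, viability taken as CellTiter-Fluor fluorescence intensity.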

[6] = qHTS assay to identify small molecule antagonists of the estrogen related receptor signaling pathway with the pleiotropic PPARgamma coactivator (PGC) cell viability counter screen (AID 1224822; also: series mostly up to about 46 µM)
Summary of the method: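 Viable cell signal (CellTiter-Fluor, 30 min, 37 C/5% CO2) was measured in PGC/ERR cells after a 17.5 h compound incubation.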

[7] = qHTS assay to identify small molecule antagonists of the estrogen related receptor (ERR) signaling pathway from Tox21 library - cell viability counter screen (AID 1224834); also: nearly all actives have a fitted effect of over 30% in size; also: potency is read from the fitted curve at half-maximal effect
Summary of the method: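 In this quantitative HTS format, ERR cells receive compounds in DMSO and are incubated for 17.5 h at 37 C. Live-cell protease activity is then detected with CellTiter-Fluor.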

[8] = target: Luciferin 4-monooxygenase (Photinus pyralis) (UniProt P08659); assay: qHTS assay to identify small molecule inhibitors of firefly luciferase (AID 1224835); also: nearly all actives have a fitted effect of over 25% in size; also: potency is read from the fitted curve at half-maximal effect
Summary of the method: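 Quantitative HTS format; KM concentrations of both substrates. Purified P. pyralis FLuc activity quantified from luminescence images.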

[9] = qHTS assay to identify small molecule agonists of the constitutive androstane receptor (CAR) signaling pathway - cell viability counter screen (AID 1224836); also: series mostly up to about 92 µM; nearly all actives have a fitted effect of over 45% in size
Summary of the method: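 Cells were seeded and incubated 4 hrs. Compounds were added across 15 concentrations together with PK11195 at 0.75 uM final. Plates were incubated 23 hrs at 37 C. CellTiter-Fluor was added and fluorescence measured.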

[10] = qHTS assay to identify small molecule antagonists of the constitutive androstane receptor (CAR) signaling pathway - cell viability counter screen (AID 1224837); also: series mostly up to about 92 µM; nearly all actives have a fitted effect of over 45% in size
Summary of the method: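 In quantitative HTS format, compounds at 15 concentrations were applied to HepG2 cells double-transfected with hCAR and CYP2B6-2.2kb under 50 nM CITCO stimulation; live-cell protease activity was read after 23 hr via CellTiter-Fluor.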

[11] = target: Nuclear receptor subfamily 1 group I member 3 (Homo sapiens) (UniProt Q14994); assay: qHTS assay to identify small molecule antagonists of the constitutive androstane receptor (CAR) signaling pathway (AID 1224838); also: nearly all actives have a fitted effect of over 40% in size
Summary of the method: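 CITCO-stimulated (50 nM final) HepG2 cells stably transfected with hCAR and CYP2B6-2.2kb luciferase were exposed to compounds at 15 concentrations for 24 h at 37 C/5% CO2. A luciferase reagent was added and luminescence recorded after 30 min.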

[12] = target: Nuclear receptor subfamily 1 group I member 3 (Homo sapiens) (UniProt Q14994); assay: qHTS assay to identify small molecule agonists of the constitutive androstane receptor (CAR) signaling pathway (AID 1224839); also: nearly all actives have a fitted effect of over 15% in size; also: potency is read from the fitted curve at half-maximal effect
Summary of the method: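 Cells were plated and incubated 4 hrs, then dosed with compounds at 15 concentrations. PK11195 was added to 0.75 uM final. After 24 hrs at 37 C, luciferase luminescence was measured.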

[13] = qHTS assay to identify small molecule antagonists of the estrogen related receptor signaling pathway with the pleiotropic PPARgamma coactivator (PGC) from Tox21 10K library - cell viability counter screen (AID 1224840; active = well fitted cell-killing curve with a large enough effect in the repeat runs, not every such curve was filed as active; also: nearly all actives have a fitted effect of over 40% in size)
Summary of the method: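 Viability counter screen, PGC/ERR cells: 17.5 h compound exposure at 37 C, CellTiter-Fluor fluorescence endpoint.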

[14] = target: Retinoic acid receptor RXR-alpha (Homo sapiens) (UniProt P19793); assay: qHTS assay to identify small molecule agonists of the RXR signaling pathway (AID 1159527; calls by dose curve; also: nearly all actives have a fitted effect of over 35% in size; also: potency is read from the fitted curve at half-maximal effect)
Summary of the method: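 Cells plated at 2,000/well, rested 5 hr at 37 C, pin-dosed with DMSO compound solutions, incubated 16 hr, then loaded with B/G FRET substrate for 2 hr at RT before dual-emission fluorescence reading.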

[15] = qHTS assay to identify small molecule agonists of the estrogen related receptor (ERR) signaling pathway (AID 1224820)
Summary of the method: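 Following a 6 h settling period, 2,000 ERR cells per well receive DMSO-dissolved compounds by pin tool and incubate 18 h at 37 C; agonist activity is scored from One-Glo luminescence read 30 min post-addition.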

[16] = test system: estrogen-related receptor alpha (ERRalpha) with PGC-1alpha coactivator, human; assay: qHTS assay to identify small molecule antagonists of the estrogen related receptor signaling pathway with the pleiotropic PPARgamma coactivator (PGC) (AID 1224821; calls by dose curve;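 also: series mostly up to about 46 µM; lower luminescence signal means antagonism of PGC/ERR signalling; nearly all actives have a fitted effect of over 50% in size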)
Summary of the method: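 Screening used NTP's PGC/ERR cells, dosed via pin tool with compound in DMSO alongside positive and negative controls. After 18 h at 37 C, One-Glo reagent sat 30 min at room temperature before luminescence detection.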

[17] = qHTS assay to identify small molecule agonists of the estrogen related receptor signaling pathway with the pleiotropic PPARgamma coactivator (PGC) (AID 1224823)
Summary of the method: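 In this quantitative high-throughput screen, an 18 h, 37 C treatment of PGC/ERR cells with compounds in DMSO preceded a One-Glo luminescence read taken after 30 min at room temperature.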

[18] = qHTS assay to identify small molecule antagonists of the estrogen related receptor signaling pathway with the pleiotropic PPARgamma coactivator (PGC) from Tox21 10K library (AID 1224841; call rule not given here; also: actives are mostly falling curves and most rising ones were filed inactive; nearly all actives have a fitted effect of over 50% in size; also: potency is read from the fitted curve at half-maximal effect)
Summary of the method: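 In the PGC/ERR line, DMSO solutions of test chemicals are pin-delivered to 2,000 cells/well six hours after dispensing. Following eighteen hours' incubation, One-Glo reagent is added and luminescence recorded.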

[19] = qHTS assay to identify small molecule agonists of the estrogen related receptor signaling pathway with the pleiotropic PPARgamma coactivator (PGC) from Tox21 10K library (AID 1224842); also: nearly all actives have a fitted effect of over 15% in size; also: potency is read from the fitted curve at half-maximal effect
Summary of the method: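 PGC/ERR reporter cells (NTP line) were seeded 2,000 per well, rested 6 h at 37 C/5% CO2, then pin-dosed with compounds in DMSO for 18 h at 37 C; luciferase read by One-Glo luminescence after 30 min at room temperature.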

Nuclear receptor subfamily 1 group I member 3 (Homo sapiens), sequence (Q14994 whole entry, looked up): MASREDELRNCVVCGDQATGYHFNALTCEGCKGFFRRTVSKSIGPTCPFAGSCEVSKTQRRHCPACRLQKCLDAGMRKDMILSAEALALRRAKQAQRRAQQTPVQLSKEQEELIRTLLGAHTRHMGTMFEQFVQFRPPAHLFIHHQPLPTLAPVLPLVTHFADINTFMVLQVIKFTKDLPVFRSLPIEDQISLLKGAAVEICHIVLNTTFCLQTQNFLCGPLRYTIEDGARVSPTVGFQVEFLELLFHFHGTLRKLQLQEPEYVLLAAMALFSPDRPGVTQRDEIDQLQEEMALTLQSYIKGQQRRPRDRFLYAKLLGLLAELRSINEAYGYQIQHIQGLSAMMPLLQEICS
Luciferin 4-monooxygenase (Photinus pyralis), sequence (P08659 whole entry, looked up): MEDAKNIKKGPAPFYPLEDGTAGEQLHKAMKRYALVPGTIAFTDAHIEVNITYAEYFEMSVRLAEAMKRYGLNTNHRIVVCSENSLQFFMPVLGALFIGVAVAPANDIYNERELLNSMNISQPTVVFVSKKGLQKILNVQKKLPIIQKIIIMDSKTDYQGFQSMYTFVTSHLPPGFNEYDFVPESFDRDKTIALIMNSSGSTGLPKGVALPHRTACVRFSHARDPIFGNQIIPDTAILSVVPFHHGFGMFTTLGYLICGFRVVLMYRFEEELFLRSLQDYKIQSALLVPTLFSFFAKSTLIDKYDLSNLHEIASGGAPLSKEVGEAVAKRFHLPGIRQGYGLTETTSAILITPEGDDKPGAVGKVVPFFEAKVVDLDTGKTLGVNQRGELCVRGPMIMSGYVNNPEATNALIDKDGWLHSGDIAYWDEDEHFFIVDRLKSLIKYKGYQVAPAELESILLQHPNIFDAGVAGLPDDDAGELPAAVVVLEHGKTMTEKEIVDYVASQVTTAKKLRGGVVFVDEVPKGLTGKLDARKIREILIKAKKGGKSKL
Retinoic acid receptor RXR-alpha (Homo sapiens), sequence (P19793 whole entry, looked up): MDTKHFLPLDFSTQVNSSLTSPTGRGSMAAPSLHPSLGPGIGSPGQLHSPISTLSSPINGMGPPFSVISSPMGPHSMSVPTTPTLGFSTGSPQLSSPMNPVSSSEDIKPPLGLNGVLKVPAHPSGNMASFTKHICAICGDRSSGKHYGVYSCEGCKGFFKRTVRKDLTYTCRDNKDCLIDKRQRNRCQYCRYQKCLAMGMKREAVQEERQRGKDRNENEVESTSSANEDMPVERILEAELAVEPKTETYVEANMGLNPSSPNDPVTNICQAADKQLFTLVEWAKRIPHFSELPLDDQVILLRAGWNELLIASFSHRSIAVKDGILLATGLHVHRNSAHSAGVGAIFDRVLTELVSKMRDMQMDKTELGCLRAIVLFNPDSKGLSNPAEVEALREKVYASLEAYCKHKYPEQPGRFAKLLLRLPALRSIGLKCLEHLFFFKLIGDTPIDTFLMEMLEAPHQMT

SMILES	Potency [1]	outcome [2]	Potency [3]	Potency [4]	outcome [5]	outcome [6]	Potency [7]	Potency [8]	outcome [9]	outcome [10]	Potency [11]	Potency [12]	outcome [13]	Potency [14]	outcome [15]	outcome [16]	outcome [17]	Potency [18]	Potency [19]
CCCCCN(CCCCC)C(=O)C(CCC(=O)O)NC(=O)c1ccc(Cl)c(Cl)c1 (stereo unspecified)	inactive	inactive	inactive	inactive	inactive	inactive	inactive	inactive	inactive	inactive	inactive	inactive	inactive	–	–	–	–	–	–
CC(C)(C)N(CCO)CCO	inactive	inactive	inactive	inactive	–	–	inactive	inactive	inactive	inactive	inactive	inactive	inactive	–	–	–	–	–	–
CCN1CCCC1CNC(=O)c1cc(S(N)(=O)=O)ccc1OC (stereo unspecified)	–	inactive	inactive	inactive	inactive	inactive	inactive	inactive	inactive	inactive	–	inactive	inactive	43.6 µM (active)	–	–	–	–	–
c1cc(CN2CCCCC2)cc(OCCCNc2nc3ccccc3s2)c1	inactive	inactive	inactive	inactive	inactive	–	29.8 µM (active)	inactive	–	–	inactive	inactive	inactive	–	inactive	inactive	inactive	inactive	inactive
Cc1ccccc1Br	–	inactive	inactive	inactive	–	–	inactive	inactive	inactive	inactive	inactive	inactive	inactive	inactive	–	–	–	inactive	inactive
COc1ccc(N=[N+]([O-])c2ccc(OC)cc2)cc1	–	inactive	inactive	0.027 µM (active)	–	–	inactive	0.222 µM (active)	inactive	–	inactive	0.762 µM (active)	inactive	inactive	–	–	–	–	–
CCCCc1ccc2cccc(S(=O)(=O)O)c2c1	–	inactive	inactive	inactive	–	–	inactive	inactive	inactive	inactive	inactive	inactive	inactive	inactive	–	–	–	inactive	inactive
NC1CCN(c2cccc(Cl)n2)CC1	–	inactive	inactive	inactive	–	–	inactive	inactive	inactive	inactive	inactive	inactive	inactive	inactive	–	–	–	–	–
CCCCCCOC(=O)CC(CC(=O)OCCCCCC)(OC(=O)CCC)C(=O)OCCCCCC	inactive	inactive	inactive	inactive	–	–	inactive	inactive	inactive	inactive	inactive	inactive	inactive	–	–	–	–	inactive	inactive
CN(C)CCOC(c1ccc(Cl)cc1)c1ccccn1 (stereo unspecified)	inactive	inactive	–	–	–	–	inactive	inactive	inactive	inactive	inactive	inactive	inactive	–	–	–	–	–	–
O=[N+]([O-])c1ccc(Oc2ccc([N+](=O)[O-])cc2)cc1	inactive	inactive	inactive	inactive	–	–	inactive	inactive	inactive	–	–	inactive	inactive	–	–	–	–	inactive	inactive
CCCC=O	inactive	inactive	inactive	inactive	–	–	inactive	inactive	inactive	inactive	inactive	inactive	inactive	–	–	–	–	–	inactive
CCCCCCOC(=O)c1ccccc1O	inactive	inactive	inactive	inactive	–	–	inactive	17.8 µM (active)	inactive	inactive	–	inactive	inactive	–	–	–	–	inactive	inactive
CCCCCCCCN(C)CCCCCCCC	inactive	inactive	inactive	inactive	–	–	inactive	inactive	inactive	–	–	inactive	inactive	–	–	–	–	inactive	inactive
COC(=O)[C@H]1[C@H]2C[C@@H]3c4[nH]c5cc(OC)ccc5c4CCN3C[C@H]2C[C@@H](OC(=O)COc2ccc(OC)cc2)[C@@H]1OC	inactive	inactive	inactive	inactive	–	–	inactive	inactive	inactive	inactive	inactive	inactive	inactive	–	–	–	–	inactive	inactive
Cc1onc(-c2ccccc2)c1-c1ccc(S(N)(=O)=O)cc1	inactive	inactive	inactive	inactive	–	–	inactive	inactive	inactive	inactive	–	inactive	inactive	–	–	–	–	23.7 µM (active)	inactive
COc1cc(CCC(C)=O)ccc1O	inactive	inactive	inactive	inactive	–	–	inactive	inactive	inactive	inactive	inactive	inactive	inactive	–	–	–	–	inactive	inactive
C=C(C)C(=O)OCCC(C)OC(=O)C(=C)C (stereo unspecified)	inactive	inactive	inactive	inactive	–	–	inactive	inactive	inactive	inactive	–	inactive	inactive	–	–	–	–	inactive	inactive
CC(C)c1ccc2oc3nc(N)c(C(=O)O)cc3c(=O)c2c1	inactive	inactive	inactive	2.11 µM (active)	–	–	inactive	0.275 µM (active)	inactive	inactive	inactive	0.841 µM (active)	inactive	–	–	–	–	inactive	1.33 µM (active)
CNC(=O)c1c(I)c(NC(=O)CCCCC(=O)Nc2c(I)c(C(=O)O)c(I)c(C(=O)NC)c2I)c(I)c(C(=O)O)c1I	inactive	inactive	inactive	inactive	–	–	inactive	inactive	inactive	inactive	–	inactive	inactive	–	–	–	–	inactive	inactive
